# Most compounds without a hit are left out; they make up all but 17% or so of the library.
# HT1080-NT tox: kills 2HG-producing HT-1080-NT fibrosarcoma cells; HT-1080-NT fibrosarcoma viability, CellTiter-Glo ATP luminescence, 48 h; Potency, µM (top dose mostly 46.1 µM), without a hit: at the top dose activity, negative = less viability, usual class: cytotoxic; 360,000 compounds, 1.6% hits;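 also: NT is the 2HG producing partner of a matched IDH1 knockdown line; 0% = DMSO-treated cells and -100% = media-only wells without cells; nearly all actives have a fitted effect of over 55% in size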
#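 Luminescent CellTiter-Glo readout after 48 hours of compound exposure at 37 degrees C defined viability of HT-1080-NT cells. Activity was normalized to DMSO wells and cell-free media wells; concentration-response curves were fitted and assigned curve classes.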
# HT1080 IDH1KD tx: kills HT-1080 cells with IDH1 knockdown; HT-1080 IDH1 knockdown viability, ATP luminescence, 48 h; Potency, µM (titrated, usually from 46.1 µM), for the others: top-dose activity, negative = toxicity, most hits filed as cytotoxic; 360,000 compounds, 2% hits;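 also: 0% = DMSO wells and -100% = cell-free medium wells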
#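 Knockdown cells (IDH1KD HT-1080) received compounds 2 h after plating at 750 cells/well and were kept 48 h at 37 °C in 5% FBS RPMI. A CellTiter-Glo luminescence read gave % activity for curve fitting.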
# HepG2 viability: kills HepG2 cells in TGF-b inhibitor counter-screen; HepG2 CAGA-GFP viability, ATP luminescence, 18 h; Potency, µM (doses to about 46.1 µM), without a hit: at the top dose activity change, negative = cytotoxicity, usual class: cytotoxic; 410,000 compounds, 0.76% hits; AID 588856
#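 HepG2 CAGA-GFP cells (1000/well, DMEM with 1% FBS) received compound, then TGF-beta at 500 pg/mL final, and were incubated 18 hours at 37 degrees C. Viability was read by CellTiter-Glo luminescence. Media-only wells were set as complete cell-killing and DMSO as no toxicity.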
# TDP1 cell CPT: growth inhibition of DT40 Tdp1-/-;hTDP1 cells with camptothecin (screen for TDP1 inhibitors). chicken DT40 Tdp1-/-;hTDP1 cells + 20 nM CPT, ATP luminescence, 48 h. Potency, µM (top dose mostly 46.2 µM), for the others: top-dose activity change, negative = growth inhibition, hits mostly inhibitors. 420,000 compounds, 12% hits. AID 686979; also: % is scaled to controls: 0 for no effect and ±100 for the full control effect; nearly all actives have a fitted effect of over 55% in size
#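 Chicken DT40 Tdp1-/- cells complemented with human TDP1, 400 cells/well, exposed to compounds plus 20 nM camptothecin for at least 48 h at 37 C; viability read as ATP content by CellTiter-Glo luminescence.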
# TGFb SMAD3 inh: TGF-b pathway inhibition; HepG2 CAGA-GFP TGF-b/SMAD3 reporter, GFP fluorescence, 18 h; TGF-beta stimulated, 500 pg/mL final; Potency, µM (series often up to 46.1 µM), without a hit: at the top dose activity, negative = inhibition, hits mostly inhibitors; 410,000 compounds, 1.2% hits; AID 588855; also: % is scaled to controls: 0 for no effect and ±100 for the full control effect; nearly all actives have a fitted effect of over 65% in size
#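 Inhibition was scored as loss of TGF-beta-induced (500 pg/mL final, 18 hours, 37 degrees C) GFP in HEPG2 cells carrying a CAGA-GFP reporter, in DMEM with 1% FBS. Well GFP was summed per cell; Activity was normalised to unstimulated and stimulated DMSO wells, then concentration-response fitting.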
# DT40 TDP1 no CPT: qHTS for Inhibitors of human tyrosyl-DNA phosphodiesterase 1 (TDP1): qHTS in cells in absence of CPT; DT40 Tdp1-/- hTDP1 cells, no CPT, ATP luminescence, 48 h; Potency, µM (top dose mostly 46.2 µM), for inactives: top-dose activity change, negative = growth inhibition, hits mostly inhibitors; 420,000 compounds, 15% hits; also: % is scaled to controls: 0 for no effect and ±100 for the full control effect; nearly all actives have a fitted effect of over 55% in size
#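 Luminescent ATP content (CellTiter-Glo) served as the growth readout. Knockout chicken DT40 cells expressing human TDP1 were exposed to compounds without camptothecin for a minimum 48 hr at 37 °C.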
# Starred values were filed as active, the others as inactive; ? = inconclusive; . = no result shown; [ ] = another dose, or the depositor's remark. Calls follow the shape of the dose curve; as a rule, active = well fitted curve in the direction sought with a large enough effect; inconclusive = small, poorly fitted or top-dose-only effect, or another doubt; inactive = no such curve, though single readings can be large; an effect the other way counts as inactive or inconclusive. Potency is read from the fitted curve at half-maximal effect.
SMILES,HT1080-NT tox,HT1080 IDH1KD tx,HepG2 viability,TDP1 cell CPT,TGFb SMAD3 inh,DT40 TDP1 no CPT
Cc1ccc(C(=O)N(c2ccc(C)cc2)S(=O)(=O)c2ccc(Cl)cc2)cc1,.,.,-18%,?,?,23µM*
NS(=O)(=O)c1ccc(N/N=C/c2ccc(C(=O)O)cc2)c([N+](=O)[O-])c1,5%,17%,3%,-15%,-4%,16%
CCOc1ccc(C(=O)N(CN2CCCC2=O)c2ccc(C)cc2)cc1,-4%,-1%,-13%,8.2µM*,1%,23µM*
O=C(Nc1ccccc1)c1cc2c(-c3ccccc3)nn(-c3ccccc3)c2s1,.,.,-10%,.,-1%,.
O=C(CN1CCN(CC(=O)Nc2ccccc2Cl)CC1)Nc1ccc(F)c(F)c1,-5%,-2%,-30%,?,?,23µM*
COc1ccc(C(=O)COc2ccccc2N2C(=O)C3C4C=CC(C4)C3C2=O)cc1 (stereo unspecified),14%,13%,-11%,-20%,0%,?
COc1ccc(Cl)cc1S(=O)(=O)NCc1ccc2c(c1)CCN2C(=O)c1cccc(C)c1,.,.,-27%,3.3µM*,?,4.6µM*
Fc1cccc(Cc2noc(CN3CCOCC3)n2)c1,0%,0%,-19%,-12%,?,3%
CCOC(CN=c1nc(N(C)C)ss1)OCC,6%,?,-26%,0.58µM*,?,0.73µM*
COc1ccc(/C=N/NC(=O)Nc2cccc3nsnc23)c(OC)c1,15%,7%,5%,12µM*,20%,10µM*
COc1ccc(-c2cn3cc(C)ccc3n2)cc1OC,-9%,-9%,-40%,0%,-19%,?
Cc1ccc2ccccc2c1C(O)c1ncc(-c2ccccc2Cl)[nH]1 (stereo unspecified),?,?,-38%,26µM*,-30%,?
COc1ccc(COCC(O)CN(Cc2ccco2)Cc2ccccc2O)cc1 (stereo unspecified),-4%,0%,3%,?,-10%,?
Cc1ccccc1-c1nc(CS(=O)CC(=O)NC2CCCCC2)c(C)o1 (stereo unspecified),-8%,-1%,5%,-24%,-28%,-23%
CCOc1ccc(S(=O)(=O)N2CCCC(C(=O)NCCN3CCOCC3)C2)cc1Cl (stereo unspecified),-9%,-8%,-8%,?,1%,-15%
Cc1ccc2cc(CN(c3cccc(C)c3C)S(=O)(=O)c3ccccc3)c(=O)[nH]c2c1,8%,-1%,-14%,?,-24%,?
Cc1ccc2c(c1)c1c3n2CCN=C3CCC1,-1%,-4%,-23%,-25%,0%,-29%
CCCCCCc1ccc(N2C[C@H](Cc3ccccc3)[C@@H](CC(=O)NCc3ccc(OC)cc3)C2=O)cc1,-25%,-6%,-20%,13µM*,?,13µM*
COC(=O)Cn1c(N2CCCC2)nc2c1c(=O)n(C)c(=O)n2C,3%,2%,7%,1%,-6%,18%
O=C(CN1C(=O)CCS(=O)(=O)c2ccccc21)Nc1ccc(Cl)cc1,3%,2%,-3%,-2%,5%,10%
COCCCN(C(=O)c1ccco1)c1nc(-c2ccc(OC)cc2)cs1,-11%,-21%,0%,16µM*,-26%,21µM*
Cc1ccc2nc3c(c(N)c2c1)CCN3C,?,?,-27%,?,-4%,?
O=C(O)Cc1cn(Cc2ccc(F)cc2)c2ccccc12,0%,10%,-31%,8%,?,1%
CC(NC(=O)c1cc2cc(Br)ccc2oc1=N)c1ccccc1 (stereo unspecified),2%,1%,20%,16µM*,-1%,16µM*
S=c1[nH]nc(-c2cccc(Cl)c2)n1/N=C/c1ccc(-c2ccccc2Br)o1,6%,4%,-45%,?,?,?
SMILES,HT1080-NT tox,HT1080 IDH1KD tx,HepG2 viability,TDP1 cell CPT,TGFb SMAD3 inh,DT40 TDP1 no CPT
Cc1ccc2cc(CN(CC3CCCO3)S(=O)(=O)c3ccccc3)c3nnnn3c2c1 (stereo unspecified),-5%,-12%,-90%,29µM*,?,-29%
CCOC(=O)C1CCN(S(=O)(=O)c2cc(Br)cc3c2N(C(=O)CC)CC3)CC1,.,.,-2%,3%,-5%,3%
O=C(O)c1ccc2c3c(ncnc13)-c1ccccc1C2=O,?,?,1µM*,23µM*,0.79µM*,23µM*
O=C(CSc1nc(-c2cccc(F)c2)[nH]c1-c1ccccc1)Nc1ccc2c(c1)OCCO2,.,.,-52%,15µM*,?,12µM*
O=C1CCC(c2ccc3ccccc3c2)O1 (stereo unspecified),19%,0%,9%,?,23%,-3%
CC(NC(=O)C1CCN(S(=O)(=O)c2cc([N+](=O)[O-])ccc2Cl)CC1)c1ccccc1 (stereo unspecified),8%,-1%,5%,?,4%,?
COC(=O)c1cnc(N2CCN(c3ccc(F)cc3)CC2)c2ccccc12,.,.,3%,?,-1%,?
COc1ccc(OC)c(C(=O)c2ccc(C(=O)Nc3ccccc3)cc2)c1,-2%,-7%,-10%,-9%,-20%,-25%
O=C(O)c1nccnc1C(=O)Nc1ccccc1-c1ccccc1,16%,16%,-5%,8%,-10%,2%
CN(CCCN(Cc1ccc(Cl)cc1)c1ccc(Br)cn1)C(=S)NCCCc1cnc[nH]1,.,.,-97%,13µM*,?,?
Cc1ccccc1C(=O)Nc1nnc(SCc2cc(=O)n3ccccc3n2)s1,.,.,-30%,-3%,-39%,-27%
Cc1cc(Nc2ccccc2)nc(-c2ccccc2O)n1,?,4%[9.24 µM],-2%,16µM*,?,?
CC(NC(=O)CCc1nc2cc(S(=O)(=O)N3CCOCC3)ccc2n1C)c1ccc(S(N)(=O)=O)cc1 (stereo unspecified),0%,-1%,-9%,9%,-2%,5%
CCCn1ccc2c(OCC(=O)Nc3ccc(F)cc3F)cccc2c1=O,.,.,-16%,16µM*,-13%,?
